# A number with no mark means an inactive call. Active and inactive are the calls of the source.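 The calls were made as follows: active = inhibition above the hit cutoff set in the earlier primary screen (cut at about 27% in these data); inactive = the rest.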
# Target: Protein phosphatase methylesterase 1 (Homo sapiens) (UniProt Q9Y570)
# Test: human PME-1 methylesterase inhibition confirmation – biochemical, fluorescence polarization, FP-Rh probe, triplicate (AID 2171);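 also: 0% = enzyme with DMSO and 100% = wells lacking PME-1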
# Conditions: recombinant PME-1, FP-Rh probe fluorescence polarization; at 5.9 µM; active compounds read high
# Sequence of Protein phosphatase methylesterase 1 (Homo sapiens) (Q9Y570 whole entry, looked up): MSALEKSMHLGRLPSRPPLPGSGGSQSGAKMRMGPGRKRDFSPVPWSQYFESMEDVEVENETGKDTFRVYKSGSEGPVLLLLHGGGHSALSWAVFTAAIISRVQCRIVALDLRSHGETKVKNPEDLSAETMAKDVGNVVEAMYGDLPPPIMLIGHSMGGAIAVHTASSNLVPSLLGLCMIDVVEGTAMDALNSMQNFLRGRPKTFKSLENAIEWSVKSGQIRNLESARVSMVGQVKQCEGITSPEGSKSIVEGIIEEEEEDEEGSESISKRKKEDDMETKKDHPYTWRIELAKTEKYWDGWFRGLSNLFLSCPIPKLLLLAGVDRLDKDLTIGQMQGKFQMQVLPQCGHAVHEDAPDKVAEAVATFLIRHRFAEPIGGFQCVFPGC
row,SMILES,inhibition
1,Cc1ccc(-n2c(O)c(/C=N/Nc3ccc(S(=O)(=O)N4CCOCC4)cc3[N+](=O)[O-])c3ccccc3c2=O)c(C)c1,37.9% (active)
2,Cc1ccc(N=Cc2nc(/C=C/c3cccc([N+](=O)[O-])c3)oc2O)cc1,30.2% (active)
3,CC1=NN(c2ccc(C)c(C)c2)C(=O)C1C(c1cccc(O)c1)C1C(=O)N(c2ccc(C)c(C)c2)N=C1C (centres undefined),15.3%
4,CCOc1cc(/C=C/c2ccc3cccc([N+](=O)[O-])c3n2)cc(Cl)c1O,-9.78%
5,Cc1[nH]n(-c2ccccc2)c(=O)c1N=Nc1c(O)cc(S(=O)(=O)N(C)C)c2ccccc12,74.3% (active)
6,COc1ccc2[nH]c3c(N4CCc5ccccc5C4)ncnc3c2c1,30.2% (active)
7,CCCCN(CC)CCCNC(=O)c1cn(C)c2ccc(S(=O)(=O)N(C)C3CCCCC3)cc2c1=O,14.5%
8,O=C1c2cccc3c(O)ccc(c23)C(=O)N1c1ccc(Cl)cc1,28.3% (active)
9,Cc1ccc(S(=O)(=O)CCSc2cccc(C(=O)Nc3ccccc3C(=O)O)c2)cc1,35.8% (active)
10,COc1ccc(/C(C)=C2/SC(=S)N(CCC(=O)O)C2=O)cc1,4.27%
11,O=C(COC(=O)/C=C/c1cccs1)Nc1nc(-c2cccc(Br)c2)cs1,14.9%
12,O=C1NC(=S)/C(=C\c2ccc(-c3ccccc3Cl)o2)S1,33.2% (active)
13,Oc1cccc(NC(=S)N=Nc2c(O)[nH]c3ccc(Br)cc23)c1,42% (active)
14,CCCCN(CCCC)CCNC(=O)c1cn(CC)c2ccc(S(=O)(=O)N(C)C3CCCCC3)cc2c1=O,85% (active)
